Results: PubChem BioAssay (NCI)
The panel holds about 79,000 compounds, 15% with a hit somewhere; the sample as a whole holds those more often. Values without a mark were called inactive. The source made the active and inactive calls. Rule as the data show it: active = growth inhibition above about 70%; inactive = the rest.

Legend:
[1] = NCI Yeast Anticancer Drug Screen. Data for the rad50 strain (AID 155);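 also: 0% = growth of vehicle-only cultures of the same strain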; conditions: S. cerevisiae rad50 strain growth inhibition; at 50.0 µM; hits give high values
Procedure, shortened: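 A DNA repair-deficient yeast mutant serves as the test organism; compound-induced growth inhibition is calculated against vehicle-treated cells.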

[2] = NCI Yeast Anticancer Drug Screen. Data for the mec2-1 strain (AID 157); conditions: S. cerevisiae mec2-1 strain, at 50.0 µM, hits give high values
Procedure, shortened: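 Test agents were screened against the mec2-1 yeast strain, with defined DNA repair or cell cycle alteration. Growth was scored as inhibition against vehicle-only controls.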

[3] = NCI Yeast Anticancer Drug Screen. Data for the sgs1 mgt1 strain (AID 161);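 also: 0% = growth of cultures given vehicle only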; conditions: S. cerevisiae sgs1 mgt1 strain, at 50.0 µM, hits give high values
Procedure, shortened: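 Genetically altered yeast, compound exposure, growth inhibition relative to vehicle.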

[4] = NCI Yeast Anticancer Drug Screen. Data for the cln2 rad14 strain (AID 165);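 also: 0% = growth equal to vehicle treated cultures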; conditions: S. cerevisiae cln2 rad14 strain, at 50.0 µM, hits give high values
Procedure, shortened: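 Growth of compound-exposed yeast (cln2 rad14 genotype) measured and expressed as inhibition relative to vehicle.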

[5] = NCI Yeast Anticancer Drug Screen. Data for the bub3 strain (AID 167); conditions: S. cerevisiae bub3 mutant strain, at 50.0 µM, hits give high values
Procedure, shortened: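 Inhibition values come from growth of compound-treated mutant yeast normalised to vehicle-treated controls.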

[6] = NCI Yeast Anticancer Drug Screen. Data for the mlh1 rad18 strain (AID 175); conditions: S. cerevisiae mlh1 rad18 strain growth inhibition; at 50.0 µM; hits give high values
Procedure, shortened: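 In this whole-cell yeast screen, a strain with altered DNA damage repair is challenged with compound, and its growth is measured against matched vehicle-treated controls.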

Row | SMILES | growth inhibition [1] [%] | growth inhibition [2] [%] | growth inhibition [3] | growth inhibition [4] [%] | growth inhibition [5] [%] | growth inhibition [6]
1 | CCNOCc1ccccc1 | -4.35 | -11.7 | -11% | -18.1 | -0.45 | -9.95%
2 | N#Cc1ccccc1NC(=O)C(=O)C(C(=O)c1ccncc1)C1OC(=O)c2ccccc21 (stereo unspecified) | -2.55 | -17.1 | -31.3% | 10.1 | -0.65 | 5.3%
3 | Nc1ccc(C(=O)O)c(N)c1 | -4.35 | 1.45 | -14.1% | -40.3 | -22.5 | -1.1%
4 | CCOC(=O)Cc1cc(C)c2ccccc2n1 | -7.75 | -5.65 | 4.3% | -19.6 | -9.4 | 7.45%
5 | [Fe+2].[NH-]C(Cc1ccc(O)cc1)C(=O)O.[NH-]C(Cc1ccc(O)cc1)C(=O)O (stereo unspecified) | 15.1 | 8.25 | 24.1% | 23.4 | -2.4 | 30.1%
6 | CN1C(=O)N(c2ccccc2)C2(CCN(CC3COc4ccccc4O3)CC2)C1=O (stereo unspecified) | 4.05 | -4.45 | 21.6% | 4.7 | -6.9 | 8.75%
7 | O=C(O)CNCc1ccc2c(c1)OCCO2 | 6.7 | 15.7 | -10.4% | -3.35 | -3.5 | -15.8%
8 | Cc1cc2c(=O)[nH]cnc2[nH]1 | -5.6 | -1.35 | -16.7% | 4.45 | 13.8 | -1.15%
9 | O=C1C/C(=C\c2ccccc2O)C(=O)c2ccccc21 | 66.3 | 61.1 | 83.4% (active) | 57.8 | 54.8 | 82.8% (active)
10 | ON(CCc1ccncc1)Cc1ccccc1 | 1.6 | -31.1 | -20.1% | 2.95 | -56.3 | 15.5%
11 | CC(=O)OCC1C(=O)OCC1C(=O)N1Cc2cc3ccccc3nc2C1 (stereo unspecified) | -10.6 | -1.55 | 13.7% | -18.9 | 31.2 | -9.85%
12 | O=C(/C=C/c1ccccc1)CCc1c(O)c2ccccc2oc1=O | 9.05 | -5.3 | 0.45% | 31.1 | 1.85 | 28.8%
13 | CC1(C)CCC23CCC4(C)C(CCC5C6(C)CCC(=O)C(C)(C)C6CCC54C)C2C1OC3 (stereo unspecified) | -27.4 | -4.15 | -4.05% | 20.9 | -0.7 | -5.1%
14 | Cc1cc(Cl)c2ccc(Cl)c(C)c2n1 | 6.65 | -8.55 | 3.65% | -11.1 | 5.4 | 0.15%
15 | O=c1n(-c2ccccc2)c(=O)n2c(-c3ccccc3)c(-c3ccccc3)n12 | 38.5 | -23.7 | -36.5% | -12.6 | -23.6 | -30.8%
16 | COc1ccc(Nc2nc3ccccc3nc2C(=O)O)cc1OC | -23.9 | 12.1 | -9.6% | 6.15 | 26.1 | -33.8%
17 | NC(N)=N/N=C/c1oc(-c2ccc(S(=O)(=O)O)o2)c(-c2ccc(S(=O)(=O)O)o2)c1[N+](=O)[O-] | -21.4 | 9.6 | -22% | 6.6 | -3.35 | 0.95%
18 | C=C1C2CC3CCC2C(OC(=O)c2ccccc2C(=O)O)C13 (stereo unspecified) | -0.45 | -11.2 | 1.4% | 14.8 | -2.2 | -19.3%
19 | O=C(O)c1ccccc1NC(C(=O)O)c1ccccc1 (stereo unspecified) | -13.1 | -4.25 | -27.4% | 9.1 | -18.9 | -11.7%
20 | OC1(C#CC2(O)CCCC2)CCCC1 | -8.9 | -11.9 | 15.4% | -8.05 | -1.2 | 23.9%
21 | O=C(c1ccccc1)C(c1ccccc1)S(=O)(=O)N1CCOCC1 (stereo unspecified) | 1.3 | 13.3 | 2.85% | -13.1 | -11.6 | -7.65%

Row | SMILES | growth inhibition [1] [%] | growth inhibition [2] [%] | growth inhibition [3] | growth inhibition [4] [%] | growth inhibition [5] [%] | growth inhibition [6]
22 | Cc1ccc(=O)n(Cc2ccccc2)n1 | -8.25 | -31.9 | -11.8% | 21.1 | -12.2 | 2.75%
23 | CC1=CC(=O)N2CCN=C2S1 | -7.05 | -14.9 | 1.65% | -20.6 | -3 | -5.75%
24 | CC(C)CNc1ncnc2c1cnn2C | -1.65 | 2.9 | -1.65% | -3.15 | 9.8 | -8.45%
25 | CN1c2ccccc2C2CC(CC#N)CC(=O)C21 (stereo unspecified) | 18.9 | 13.7 | -8.1% | -12.2 | -20.2 | 20.2%
26 | CCCCCCCC(NC(C)=O)(C(=O)OCC)C(=O)OCC | -9.25 | -19.1 | -4.55% | -29.9 | 6.75 | -28.8%
27 | COC(=O)N/N=C(\C)CC(=O)Nc1ccc(Cl)cc1 | -22.9 | -32.6 | -28.2% | -5.95 | -27.2 | -43.7%
28 | N#CC(NNC(=O)c1ccccc1O)c1ccccc1 (stereo unspecified) | 16.1 | 0.5 | 9.85% | -8.7 | 35.9 | 3.75%
29 | CCOP(=O)(O)C1CC2C3CC=C4CC(O)CCC4(C)C3CCC2(C)C1C(C)=O (stereo unspecified) | 15.9 | -3.25 | -0.55% | -14.4 | -2 | 3.5%
30 | COc1c(O)cc2oc(-c3ccc(O)cc3)cc(=O)c2c1O | 11 | -5.7 | 29.8% | 10.8 | 16.2 | -0.05%
31 | O=CNCCNC=O | 0.05 | -2.25 | -15% | -12.7 | 0.65 | -1.85%
32 | CN(C)C1CS(=O)(=O)OC2=C1CCSc1ccccc12 (stereo unspecified) | 5.1 | 12.1 | 11.4% | -84.7 | -5.65 | 7.6%
33 | COC1CCC(OC)(C(=O)NN)O1 (stereo unspecified) | -22.9 | -53.1 | -9.45% | 4.3 | -57.2 | -0.6%
34 | CC/C(=N\N=C(/CC)c1ccc[nH]1)c1ccc[nH]1 | 36.8 | -23.8 | 10.2% | 5.9 | 23.3 | 9.25%
35 | CCOC(=O)C1=C(C)N(c2ccccc2)C2=C(C(=O)N(c3ccccc3)C2c2ccccc2)C1c1ccccc1 (stereo unspecified) | 9.9 | -13.8 | 9.25% | 15 | -21.7 | 7.2%
36 | O=C1C=C(Nc2ccc(S(=O)(=O)Nc3ncccn3)cc2)c2ccccc2C1=O | 27.4 | 41.5 | 50.1% | 30.8 | 18.9 | 44.6%
37 | O=C1OC(C2Cc3cc4c(cc3C2=O)CCC4)c2ccccc21 (stereo unspecified) | -33.1 | -25.4 | -7.75% | -2.55 | -18.9 | -13.4%
38 | NCCCNCCCCNC(=O)C(O)NC(=O)CCCCCCN=C(N)N (stereo unspecified) | -2.7 | -11.2 | -2.05% | 11.4 | 3.4 | -1.6%
39 | CC1CC(C)NC(C)C1 (stereo unspecified) | -17.1 | -25.6 | -50% | 3.15 | -10.9 | -7.6%
40 | COC(=O)C(C)=C1CCCCC1 | 17.9 | -3.9 | -13.2% | -38 | 11.6 | -13.2%
41 | c1ccc(CCN2CCN(CCc3ccccn3)CC2)nc1 | 6.25 | 6 | -6.95% | -19.6 | 3.8 | 0.2%
